In PubChem BioAssay AID1159580 (chemical genetic matrix, 2015):
Where “and” joins values, the source holds several entries; their conditions need not be identical. Equal values may be shown once. Screen size: about 5,500 compounds; about 2,000 (36%) were called active. Another 18% or so got no clear call; they are omitted. Cut-off read from the data, not from the text of the source: active = normalized growth mostly below about 0.91 (no sharp cut-off); inconclusive = no clear call, values can overlap the other calls; inactive = mostly above about 0.92. The list shows a part of the results.

Experiment: chemical genetic growth profiling, strain panel (AID 1159580);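 note: tested at 20 µM; growth read once vehicle control cultures reached saturation at 30 °C; 1 = growth at the plate median or of vehicle wells; lower values mean less growth of the strain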
Conditions: S. cerevisiae deletion strains, growth OD

Measured: normalized growth

CCCCCCCCC(=O)NCc1ccc(O)c(OC)c1
inactive: locus YAL013W, strain DEP1, active compounds read low 0.99 | locus YAL021C, strain ccr4, active compounds read low 0.996 | locus YAL026C, strain drs2, active compounds read low 1.01 | locus YAL030W, strain snc1, active compounds read low 1 | locus YAL040C, strain CLN3, active compounds read low 0.982 | locus YBL061C, strain skt5, active compounds read low 1.01 | locus YBR009C, strain hhf1, active compounds read low 0.987 | locus YBR021W, strain FUR4, active compounds read low 0.958 | locus YBR023C, strain chs3, active compounds read low 0.989 | locus YBR171W, strain sec66, active compounds read low 0.983 | locus YBR229C, strain ROT2, active compounds read low 0.988 | locus YBR231C, strain swc5, active compounds read low 0.995 | locus YBR279W, strain paf1, active compounds read low 1.01 | locus YCL011C, strain gbp2, active compounds read low 0.981 | locus YCL016C, strain dcc1, active compounds read low 0.984 | locus YCL029C, strain bik1, active compounds read low 0.989 | locus YCL061C, strain MRC1 (second series), active compounds read low 0.994 | locus YCL061C, strain MRC1, active compounds read low 1 | locus YCL069W, strain vba3, active compounds read low 0.979 | locus YCR088W, strain abp1, active compounds read low 0.975 | locus YDL005C, strain med2, active compounds read low 0.995 | locus YDL035C, strain GPR1, active compounds read low 0.981 | locus YDL040C, strain nat1, active compounds read low 1 | locus YDL074C, strain BRE1, active compounds read low 0.981 | locus YDL101C, strain DUN1, active compounds read low 0.976 | locus YDL134C, strain PPH21, active compounds read low 0.976 | locus YDL185W, strain tfp1, active compounds read low 0.991 | locus YDL192W, strain arf1, active compounds read low 0.989 | locus YDR001C, strain nth1, active compounds read low 0.988 | locus YDR069C, strain doa4, active compounds read low 1 | locus YDR101C, strain arx1, active compounds read low 0.98 | locus YDR137W, strain rgp1, active compounds read low 1.03 | locus YDR150W, strain NUM1, active compounds read low 0.989 | locus YDR159W, strain sac3, active compounds read low 1.07 | locus YDR162C, strain NBP2, active compounds read low 1.01 | locus YDR195W, strain ref2 1.04 | locus YDR297W, strain sur2, active compounds read low 1 | locus YDR318W, strain mcm21, active compounds read low 0.965 | locus YDR334W, strain swr1, active compounds read low 0.997 | locus YDR335W, strain msn5, active compounds read low 1.01 | locus YDR363W, strain ESC2, active compounds read low 0.988 | locus YDR388W, active compounds read low 0.981 | locus YDR392W, strain spt3, active compounds read low 0.805 | locus YDR502C, strain sam2, active compounds read low 0.978 | locus YEL003W, strain gim4, active compounds read low 0.985 | locus YEL037C, strain rad23, active compounds read low 0.982 | locus YEL061C, strain CIN8 (second series), active compounds read low 0.982 | locus YEL061C, strain CIN8, active compounds read low 0.998 | locus YER002W, strain NOP16, active compounds read low 0.986 | locus YER015W, strain faa2, active compounds read low 1.01 | locus YER016W, strain bim1, active compounds read low 1.01 | locus YER110C, active compounds read low 0.981 | locus YER111C, strain swi4, active compounds read low 0.991 | locus YER155C, strain BEM2 (second series), active compounds read low 0.964 | locus YER155C, strain BEM2, active compounds read low 0.985 | locus YER167W, strain BCK2, active compounds read low 0.978 | locus YFR010W, strain ubp6, active compounds read low 1.02 | locus YGL078C, strain dbp3, active compounds read low 0.992 | locus YGL086W, strain mad1, active compounds read low 0.967 | locus YGL167C, strain pmr1, active compounds read low 1 | locus YGL173C, strain kem1, active compounds read low 1.01 | locus YGL227W, strain vid30, active compounds read low 0.971 | locus YGL240W, strain doc1, active compounds read low 0.994 | locus YGL248W, strain PDE1, active compounds read low 0.981 | locus YGL253W, strain hxk2, active compounds read low 1.03 | locus YGR078C, strain PAC10, active compounds read low 1.01 and 1 | locus YGR135W, strain pre9, active compounds read low 0.987 | locus YGR229C, strain SMI1, active compounds read low 1 | locus YGR252W, strain gcn5, active compounds read low 0.872 | locus YHR013C, strain ard1, active compounds read low 0.992 | locus YHR027C, strain rpn1, active compounds read low 1.02 | locus YHR030C, strain SLT2, active compounds read low 0.988 and 1.01 | locus YHR079C, strain IRE1 (second series), active compounds read low 0.985 | locus YHR079C, strain IRE1, active compounds read low 0.985 | locus YHR094C, strain hxt1, active compounds read low 0.979 | locus YHR129C, strain ARP1, active compounds read low 0.988 | locus YHR142W, strain chs7, active compounds read low 0.983 | locus YHR200W, strain rpn10, active compounds read low 0.981 | locus YIL066C, strain RNR3, active compounds read low 0.953 | locus YIL073C, strain SPO22, active compounds read low 0.958 | locus YIL125W, strain kgd1, active compounds read low 0.99 | locus YIR030C, strain dcg1, active compounds read low 0.983 | locus YJL092W, strain hpr5, active compounds read low 0.978 | locus YJL095W, strain BCK1 (second series), active compounds read low 1 | locus YJL095W, strain BCK1, active compounds read low 0.989 and 1 | locus YJL115W, strain asf1, active compounds read low 0.988 | locus YJL129C, strain trk1, active compounds read low 0.977 | locus YJL134W, strain LCB3, active compounds read low 0.989 | locus YJL154C, strain vps35, active compounds read low 0.983 | locus YJL164C, strain tpk1, active compounds read low 0.972 | locus YJL166W, strain qcr8, active compounds read low 0.991 | locus YJL168C, strain set2, active compounds read low 0.99 | locus YJL187C, strain SWE1 (second series), active compounds read low 0.978 | locus YJL187C, strain SWE1, active compounds read low 1.02 | locus YJR043C, strain POL32, active compounds read low 0.983 | locus YJR066W, strain TOR1, active compounds read low 0.91
